Shown are actives, neighbours in structure and some others; about 6.8% of the full set was active somewhere.
DPM-DC inhibit: S. pneumoniae DPM-DC inhibitors, primary screen, biochemical, PK/LDH-coupled NADH fluorescence; purified DPM-DC; calls only at 10 µM; 0.49% of 65,000 active; AID 556, 2006;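 active = the 320 compounds with the highest percent inhibition in the single-dose primary screen, excluding strongly autofluorescent ones, cut at about 32% in these data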;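 also: kinetic rate of NADH fluorescence loss reporting ADP formed by the decarboxylase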
Spn PMK inh: S. pneumoniae PMK inhibitors, primary screen, biochemical, mevalonate pathway, pilot trial included; purified PMK, PK/LDH-coupled NADH absorbance 340 nm; 0.49% of 65,000 active; phosphomevalonate kinase (Streptococcus pneumoniae D39); inhibition, % at 10 µM;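 active = top-ranked compounds by inhibition in the single 10 µM screen, taking a fixed number of the strongest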;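 also: 0% = full reaction with DMSO carrier and 100% = background rate without enzyme reaction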
Autofluor 339: intrinsic fluorescence of library compounds, ex339/em460 – biochemical, MLSMR library, data from DPM-DC assay, artefact control, profiling panel | compound autofluorescence, ex339/em460 nm, NADH buffer; stronger effect = higher value; 1 = no-compound wells, NADH background | fluorescence fold increase at 10 µM | 5.5% of 65,000 active | AID 709, 2007;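 active = at 10 µM, mean starting fluorescence two-fold or more over control wells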;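 also: signal is the first read of a kinetic run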
MK inhibit: S. pneumoniae MK inhibitors, primary screen, biochemical, PK/LDH-coupled NADH absorbance | purified MK, PK/LDH-coupled NADH absorbance 340 nm | mevalonate kinase [Streptococcus pneumoniae D39] | 0.48% of 65,000 active | inhibition, % at 10 µM;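 active = ranked among the strongest by inhibition in the single 10 µM screen, a fixed top-ranked set picked for dose follow-up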
NADH coupling: inhibitors of PK/LDH coupling enzymes, profiling panel, artefact control, biochemical, MLSMR library | 0.02% of 65,000 active | IC50, µM (titrated, usually from 10 µM), without a hit: top-dose inhibition | coupled PK/LDH NADH assays, four targets;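 active = single-dose screening hits from any of four coupled enzyme assays that gave an IC50 when retested across doses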;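 also: the DPM-DC format reads NADH fluorescence rather than 340 nm absorbance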
Abs 340nm: compound light absorbance at 340 nm, profiling panel, artefact control, biochemical, MLSMR library, data from PS, PMK, MK assays; compound absorbance at 340 nm, fold over control; fold change at 10 µM; 65,000 tested, under 10 active;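 active = at 10 µM dose, initial 340 nm absorbance at least 2 fold that of control wells; inactive = change under 2 fold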;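 also: initial absorbance extrapolated from kinetic A340 decline of NADH oxidation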
Numbers without * were called inactive; i = inactive; nt = no result given; + = active, no number.

SMILES | DPM-DC inhibit | Spn PMK inh | Autofluor 339 | MK inhibit | NADH coupling | Abs 340nm
COCc1cc(C)n(CC(=O)Nc2ccccc2C(=O)OC)c(=O)c1C#N | i | 11.0 | 2.81* | 4.0 | 12.0% | 1.05
c1cncc(-c2nn3c(-c4ccncc4)nnc3s2)c1 | i | 5.0 | 1.07 | 10.0 | 5.0% | 1
COc1ccc2c3c(c(=O)oc2c1OCC(N)=O)CCCC3 | nt | 0.0 | 2.47* | 10.0 | 2.0% | 1.02
CCOC(=O)C1C(=O)NC(C)C1c1ccccc1 (stereo not given) | i | 8.0 | 1.01 | 5.0 | 4.0% | 0.98
COCCCn1c(=N)c(C(=O)NCC2CCCO2)cc2c(=O)n3ccccc3nc21 (stereo not given) | nt | 13.0 | 4.87* | 4.0 | 9.0% | 1.02
CCOC(=O)C(CC)n1nc(C)n2c(cc3sccc32)c1=O (stereo not given) | i | 9.0 | 1.03 | 8.0 | 4.0% | 0.99
COC(=O)c1c(N)n(-c2ccc(N3CCOCC3)cc2)c2nc3ccccc3nc12 | i | 7.0 | 1.02 | 0.0 | 2.0% | 1.07
Cc1nc2c(C(=O)O)cnn2c(C)c1Cc1ccccc1F | i | 19.0 | 1.58 | 1.0 | 13.0% | 1
Cc1cc(NCCCN2CCOCC2)n2nc(C)c(-c3ccccc3)c2n1 | i | 13.0 | 1.49 | 10.0 | 11.0% | 1.04
CCn1c(=O)c2cc(S(=O)(=O)NC3CCCCC3)ccc2n(CC)c1=O | i | 0.0 | 1.07 | 2.0 | 3.0% | 1.06
CCOC(=O)N1CCN(S(=O)(=O)c2ccc(C(=O)Nc3nc4ccccc4s3)cc2)CC1 | nt | 13.0 | 4.52* | 8.0 | 11.0% | 1.07
COC(=O)c1sc2ccccc2c1N | nt | 7.0 | 2.12* | 6.0 | 7.0% | 1.07
Cc1ccc(-c2oc3ncnc(N)c3c2-c2ccc(C)cc2)cc1 | nt | 3.0 | 3.49* | 5.0 | 4.0% | 1.09
c1ccc(-c2nn3c(Cn4nnc5ccccc54)nnc3s2)cc1 | i | 1.0 | 1.13 | 7.0 | 3.0% | 1.04
CCN1C=C(C(=O)OC)C(c2cccc(C)c2)C(C(=O)OC)=C1 | nt | 0.0 | 2.22* | 3.0 | 2.0% | 1.05
CCOC(=O)N1CCN(C(=O)CCc2c(C)nc3nc(C)nn3c2C)CC1 | i | 10.0 | 1.08 | 5.0 | 5.0% | 0.98
Cc1cc(C)n(-c2nc(NCc3cccnc3)c3c4c(sc3n2)COC(C)(C)C4)n1 | nt | 7.0 | 3.7* | 2.0 | 5.0% | 1.08
c1ccc(SCc2nc3ccccc3[nH]2)nc1 | i | 0.0 | 1.03 | 7.0 | 2.0% | 0.98
CC(Oc1ccc2oc(-c3ccccc3)c(C(=O)O)c2c1)C(=O)O (stereo not given) | nt | 2.0 | 2.42* | 5.0 | 2.0% | 1.01
CC(CN1CCCC1)OC(=O)COc1ccccc1 (stereo not given) | i | 19.0 | 1.08 | 0.0 | 6.0% | 1.01
Cc1ccc(N(CC(=O)O)S(C)(=O)=O)cc1Cl | i | 13.0 | 1.07 | 4.0 | 6.0% | 1.04
Cc1ccc(S(=O)(=O)c2c(N)n(CCN3CCOCC3)c3nc4ccccc4nc23)cc1C | nt | 16.0 | 4.93* | 8.0 | 12.0% | 1.09
CCCn1c(SCC(=O)Nc2sc(C)c(C)c2C(=O)OCC)nc2c1c(=O)n(C)c(=O)n2C | i | 10.0 | 1.23 | 5.0 | 5.0% | 1.03
CCOC(=O)c1[nH]c2ccc(F)cc2c1NC(=O)C(C)N1CCc2cc(OC)c(OC)cc2C1 (stereo not given) | i | 12.0 | 1.45 | 11.0 | 7.0% | 1
Cc1noc(C)c1COC(=O)c1ccc(-c2nc3ccccc3s2)s1 | i | 1.0 | 3.96* | 2.0 | 1.0% | 1.07
SMILES | DPM-DC inhibit | Spn PMK inh | Autofluor 339 | MK inhibit | NADH coupling | Abs 340nm
Nc1c(C(=O)NCCN2CCOCC2)c2nc3ccccc3nc2n1-c1ccc2c(c1)OCO2 | + | 8.0 | 1.65 | 14.0 | 10.0% | 1.01
O=C(Nc1ccc2c(c1)OCO2)C1CCN(Cc2cnn(-c3ccccc3)c2-n2cccc2)CC1 | i | 20.0 | 1.07 | 0.0 | 7.0% | 1.03
CCOC(=O)CCc1c(C)n(CC)c2cc(-c3ccccc3OC)nn2c1=O | i | 13.0 | 3.65* | 0.0 | 13.0% | 1.03
CCc1c(C(=O)O)[nH]c2ccc(Br)cc12 | i | 11.0 | 1.07 | 5.0 | 7.0% | 0.99
COc1cc(CNc2ccc3[nH]c(=O)[nH]c3c2)ccc1OCC(=O)NC(C)(C)C | nt | 13.0 | 4.9* | 5.0 | 9.0% | 0.99
COc1cccc(-c2noc(C3CCCN(S(=O)(=O)c4cccc(Cl)c4C)C3)n2)c1 (stereo not given) | i | 0.0 | 0.86 | 0.0 | 5.0% | 0.97
Cc1ccc(NC(=O)C2CCN(S(=O)(=O)c3cccc4cccnc34)CC2)nc1 | i | 12.0 | 1.08 | 13.0 | 8.0% | 1.08
COc1ccc(C(=O)c2ccc(N3CCN(C4CC(=O)NC4=O)CC3)cc2)cc1F (stereo not given) | i | 1.0 | 1.1 | 6.0 | 3.0% | 1.33
Cc1ccc(-c2cn3c(=S)[nH]nc3s2)cc1 | i | 16.0 | 1.02 | 99.0* | 46.0% | 1.1
CCOC(=O)C1CCCN(Cc2ccccc2OCC)C1 (stereo not given) | i | 0.0 | 1.1 | 41.0* | 14.0% | 1.06
O=c1c2[nH]c3cccc(Cl)c3c2ncn1CCN1CCCCC1 | i | 4.0 | 1.62 | 9.0 | 4.0% | 1.02
Cn1c(=O)c2c(SCC(=O)NCC3CCCO3)nc(-c3cccs3)nc2n(C)c1=O (stereo not given) | nt | 2.0 | 2.2* | 3.0 | 3.0% | 1.21
CCOC(=O)N1CCC(NC(=O)c2cccc3c2C(=O)N(c2ccc(OC)cc2)C3)CC1 | i | 10.0 | 1.29 | 16.0 | 9.0% | 1.06
CCOC(=O)c1[nH]c2ccc(OC)cc2c1N=CN(C)C | i | 0.0 | 2.83* | 4.0 | 2.0% | 1.07
O=[n+]1c2c(n([O-])c3cc(F)c(F)cc31)CCCC2 | i | 9.0 | 1.09 | 3.0 | 4.0% | 1.07
CCc1c(C)c2cc(Cl)c(O)c(CN3CCCCC3)c2oc1=O | nt | 8.0 | 2.33* | 0.0 | 4.0% | 1.07
C=CCNC(=O)C1CCCN(S(C)(=O)=O)C1 (stereo not given) | i | 28.0* | 1.07 | 0.0 | 9.0% | 1.04
O=C(CN1CCN(c2ncccn2)CC1)Nc1ccccc1-n1cccc1 | i | 0.0 | 1.03 | 34.0 | 3.0% | 0.99
COc1ccc(-c2c(N)nnc3c2[nH]c2ccccc23)cc1OC | nt | 11.0 | 4.59* | 12.0 | 12.0% | 1.04
COc1ccc(Cc2noc(-c3ccc(C)cc3)n2)cc1 | i | 0.0 | 1.06 | 0.0 | 1.0% | 1.05
Cc1sc(NC(=O)CSc2nnc(-c3ccc(F)cc3)o2)c(C#N)c1C | i | 7.0 | 1.09 | 16.0 | 8.0% | 1.07
O=C(C(c1ccccc1)c1ccccc1)N1CCN(Cc2ccncc2)CC1 | i | 4.0 | 1.1 | 34.0 | 13.0% | 1.03
